According to the supplement of paper PMC4894684:
Where “and” joins values, the source holds several entries; their conditions need not be identical. Equal values may be shown once. Where a name gives a salt, the structure may show the parent alone. ± gives the standard deviation of the averaged measurements.

Tested on: Toxoplasma gondii RH (in HFF)
Test: parasite growth relative to the screen mean (all compounds = 100%); higher = less inhibition of parasite growth
Conditions: 5 µM; 72 h; oxygen 21 %
Method in brief: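 Confluent human foreskin fibroblasts in 96-well plates received library compounds by pin transfer at 5 µM final, taken from 10 mM DMSO stocks. Within 2 h the cells were infected with RH β-Gal–GFP Toxoplasma at MOI 1:5 and cultured 72 h at 21% O2. A CPRG β-Gal assay read against in-plate standard curves gave parasite number, and growth is stated relative to the screen mean, where all compounds = 100%, averaged across two screens.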

| SMILES | parasite growth |
| --- | --- |
| CNC(=O)c1cc2c(cn1)[nH]c1ccccc12 | 124 ± 19% |
| Cc1sc(N)c(C(=O)c2cccc(C(F)(F)F)c2)c1C | 141 ± 7.3% |
| CCCc1c(OCC(O)COc2ccc3c(=O)cc(C(=O)O)oc3c2CCC)ccc(C(C)=O)c1O (centres undefined) | 96.9 ± 7.1% |
| N#C/C(=C\c1ccc(O)c(O)c1)C(=O)NCCCCc1ccccc1 | 155 ± 18% |
| NC(=O)CNCCC(c1ccccc1)c1ccccc1 [N20C hydrochloride] | 71.4 ± 14% |
| COc1cccc(NC(=O)/C=C/c2ccc(Cl)cc2)c1 | 136.1 ± 0.67% |
| CCCn1c(=O)[nH]c2nc(-c3ccc(S(=O)(=O)O)cc3)[nH]c2c1=O | 112 ± 5.7% |
| CN1Cc2c(C(=O)OC(C)(C)C)ncn2-c2ccsc2C1=O | 55.6 ± 4.8% |
| Cc1ccccc1N1CCN(S(=O)(=O)C[C@]23CC[C@H](C[C@@H]2NC(=O)[C@@H](N)CCS(C)(=O)=O)C3(C)C)CC1 [L-368,899 hydrochloride] | 161 ± 16% |
| O=C(NCCO[N+](=O)[O-])c1cccnc1 [Nicorandil] | 109 ± 12% |
| COc1cc2c(CCNC(C)=O)c[nH]c2cc1Cl [6-Chloromelatonin] | 131 ± 24% |
| C=C[C@@]1(C)CC(=O)[C@]2(O)[C@@]3(C)[C@@H](O)CCC(C)(C)[C@@H]3[C@H](O)[C@H](OC(C)=O)[C@@]2(C)O1 [Forskolin] | 116 ± 2.3% |
| CCOCC(O)COc1ccc(NC(=O)CC[S+](C)C)cc1 (centres undefined) [Suplatast tosylate] | 75 ± 16% |
| CCC(C)N(C)C(=O)c1cc2ccccc2c(-c2ccccc2Cl)n1 (centres undefined) | 85.5 ± 33% |
| O=S(=O)(c1cccc2c(Cl)cccc12)N1CCCNCC1 [ML 9 hydrochloride] | 122 ± 19% |
| NCCCCCCCCCCNS(=O)(=O)c1cccc2c(Cl)cccc12 [A-7 hydrochloride] | 142 ± 17% |
| Clc1ccc2c(c1)N=C(N1CCNCC1)c1ccccc1N2 [N-Desmethylclozapine] | 59.7 ± 2.8% |
| NC(=O)OCC(COC(N)=O)c1ccccc1 [Felbamate] | 85.9 ± 60% |
| CCCCC1CCC(c2nc(-c3ccncc3)no2)CC1 (centres undefined) | 81.9 ± 14% |
| O=C(/C=C/c1ccc(O)c(O)c1)O[C@H](Cc1ccc(O)c(O)c1)C(=O)O [Rosmarinic acid] | 110 ± 5.5% |

| SMILES | parasite growth |
| --- | --- |
| COC(=O)C1=C(C)NC(C)=C(C(=O)OC)C1c1ccccc1[N+](=O)[O-] [Nifedipine] | 110 ± 36% |
| N[C@@H](Cn1ccc(=O)n(Cc2ccccc2C(=O)O)c1=O)C(=O)O | 108% and 93.5% |
| CCCCCCC(=O)OC1CC(C)(C)NC(C)(C)C1 [TMPH hydrochloride] | 123 ± 14% |
| c1ccc2nc(C3=NCCN3)cnc2c1 [BU 239 hydrochloride] | 102 ± 22% |
| CC(=O)N(OCc1ccccc1)[C@H]1c2cc(C#N)ccc2OC(C)(C)[C@H]1O | 112 ± 33% |
| CCCCC[C@H](O)/C=C/[C@H]1[C@H](O)CC(=O)[C@@H]1C/C=C\CCCC(=O)O [Prostaglandin E2] | 122 ± 1.1% |
| Cc1cccc(CCN2CCC(C(=O)c3ccc(NS(C)(=O)=O)cc3)CC2)n1 [E-4031 dihydrochloride] | 150 ± 13% |
| COc1ccc2[nH]c(I)c(CCNC(C)=O)c2c1 [2-Iodomelatonin] | 106 ± 4.9% |
| S=C(S)N1CCCC1 [Pyrrolidinedithiocarbamate ammonium] | < 0% |
| Fc1ccc(C(c2ccc(F)cc2)N2CCN(C/C=C/c3ccccc3)CC2)cc1 [Flunarizine dihydrochloride] | 56.3 ± 12% |
| Cc1nc2sccn2c(=O)c1CCN1CCC(=C(c2ccccc2)c2ccc(F)cc2)CC1 | 106 ± 24% |
| CN(CC[C@@H](Oc1ccc(-c2ccccc2)cc1)c1ccc(F)cc1)CC(=O)O [ALX 5407 hydrochloride] | 136 ± 5.8% |
| C=C1C(=O)O[C@H]2[C@H]1CC/C(C)=C/CC[C@@]1(C)O[C@@H]21 [Parthenolide] | 87.7 ± 4.2% |
| O=C1CC2(CCCC2)CC(=O)N1CCCCNCC1COc2ccccc2O1 (centres undefined) | 156 ± 5.8% |
| CN1c2cc3c(cc2N=C(c2ccc(C(=O)O)cc2)c2ccccc21)C(C)(C)CCC3(C)C | 61.4 ± 34% |
| CC1(C(=O)O)NCCc2cc(O)c(O)cc21 (centres undefined) [Salsolinol-1-carboxylic acid] | 104 ± 22% |
| C[C@@H](CN1CCC(Cc2ccccc2)CC1)[C@@H](O)c1ccc(O)cc1 [Ro 25-6981 maleate] | 121 ± 23% |
| CC(=N)NCc1cccc(CN)c1 [1400W dihydrochloride] | 74 ± 48% |
| O=C1CC2(CCCC2)CC(=O)N1CCNCC1COc2ccccc2O1 (centres undefined) | 152 ± 13% |
